From PubChem BioAssay (NCI)
The panel holds about 79,000 compounds, 15% with a hit somewhere; the sample as a whole holds those more often. A number with no mark means an inactive call. Activity calls are given as the source filed them. No stated cut-off is given here; in the data, active means growth inhibition above about 70%; inactive means the rest.

test: NCI Yeast Anticancer Drug Screen. Data for the mlh1 rad18 strain (AID 175); conditions: S. cerevisiae mlh1 rad18 strain growth inhibition; at 50.0 µM; hits give high values
Outline: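 Read-out is yeast growth inhibition, calculated against vehicle-only controls. The compound was applied to a strain engineered with DNA damage repair alterations.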

| Structure (SMILES) | growth inhibition |
| --- | --- |
| CCN(CC)CCN(CC)CC(=O)Nc1ccccc1Cl | -14.2% |
| COc1[nH]c2ccccc2c1C=O | 24.1% |
| CCOC(=O)C1=C(C(=O)c2ccc(C)cc2)C(c2ccc([N+](=O)[O-])cc2)C(C(=O)c2ccc(C)cc2)=C(C(=O)OCC)N1 | -11.7% |
| CCOC(=O)CC1(CC(=O)OCC)OCCO1 | -26.2% |
| CCOC(=O)CCC1(C)OCC(O)CO1 (stereo not given) (tested in a mixture with another compound) | -25.8% |
| O=C(NCCc1[nH]nc2c1C(=O)C=C(Nc1ccccc1)C2=O)OCc1ccccc1 | -52.8% |
| NNC(=O)c1ccc(OCc2nc3ccccc3[nH]2)cc1 | -18.7% |
| C=Cc1c(C)c2cc3[nH]c(cc4nc(cc5nc(cc1[nH]2)C(C)=C5CCC(=O)OC)C(CCC(=O)OC)=C4C)c(C)c3C=C | -5.85% |
| Cc1cc(N(CCC#N)S(=O)(=O)c2ccccc2)ccc1C=Nc1ccc(C(=O)O)cc1 | -6.85% |
| CC(C)NC(=O)CCC(=O)O | 0.5% |
| CC1=N/C(=C\c2ccc([N+](=O)[O-])cc2)C(=O)O1 | 42.8% |
| COc1cc(C(C#N)NNC(=O)c2ccccc2O)ccc1O (stereo not given) | 38% |
| NC(=O)CO | 19.5% |
| CC1=CC(O)(Cc2ccccc2)CC(C)(C)C1 (stereo not given) | -28.9% |
| CCCCCn1c(=O)c2c(=O)[nH][nH]c2c2ccccc21 | -22.5% |
| CCCc1cc(=O)oc2c3c(c4c(c12)OC(C)(C)CC4)O[C@H](C)C(C)[C@@H]3O (stereo not given in full) | -10.6% |
| CCN(CCO)CC(=O)c1cc(Cl)ccc1OC | 19.4% |
| CCC1CCC(Cc2ccncc2)CC1 (stereo not given) | -0.9% |
| O=C1c2ccccc2C(=O)c2c1cccc2S(=O)(=O)Nc1ccccc1 | -3.6% |
| O=C(Nc1ccc(Cl)cc1)OCC#CCOC(=O)Nc1ccc(Cl)cc1 | 2.1% |

| Structure (SMILES) | growth inhibition |
| --- | --- |
| CCN(CC)CCOc1ccc(/C(C#N)=C/c2ccc(OCCN3CCCCC3)cc2)cc1 | 33.5% |
| O=C(Nc1ccccc1)c1ccccc1Cl | 12.3% |
| CCC1CCC(=O)NC1=O (stereo not given) | 1.5% |
| CCN(CC)CCOC(=O)c1ccc(N)c2ccccc12 | 6.85% |
| NC1CC(=O)c2c(Cl)sc(Cl)c21 (stereo not given) | 1.15% |
| CCC1(CC)SCc2nc3ccccc3n21 | 42.3% |
| O=c1[nH]cnc2nn(C3OC(CO)C(O)C3O)cc12 (stereo not given) | -18.9% |
| CC1=NN(C(=O)Cc2ccccc2)C(=O)/C1=C\c1ccco1 | -55.9% |
| CCCCCCCCCCCCCCCCCC(N)=O | 25.4% |
| Cc1ccc(-c2nnc(-c3cccc4ccccc34)o2)cc1 | -8.05% |
| CC12OC(=O)CC1C(c1ccccc1)(c1ccccc1)O2 (stereo not given) | -1.85% |
| CCCCCCCCC(=O)c1c(OC)oc(/C=N/NC(N)=S)cc1=O | 71.8% (active) |
| CC(=O)N/N=C1/NN(C(C)=O)C2(S1)C(=O)Nc1ccc(C)cc12 (stereo not given) | 7.7% |
| CCOc1ccccc1NC(=O)CC1Sc2ccccc2NC1=O (stereo not given) | 21.5% |
| CCOC(=O)CS | 22.6% |
| O=c1c2c(ccc3ccccc32)oc2ccc3ccccc3c12 | 16.4% |
| CC1(C)CCC(=O)OC1C[N+](=O)[O-] (stereo not given) | 39.4% |
| CC(=O)OCN(C)C=O | 19.6% |
| O=C(NC1C=Nc2ccc([N+](=O)[O-])cc2NC1=O)c1ccc(Cl)cc1 (stereo not given) | -8.5% |
| CCNC(=O)N(C)Cc1ccc(Cl)cc1 | -5.1% |
